From PubChem
Only some compounds are listed: those with a hit (about 2.4% of all), similar ones and a draw of the others.
MBD2 DNA inh: MBD2-methylated oligo binding inhibition | TR-FRET, MBD2 binding to methylated oligonucleotide | inhibition, % at 4.4 µM | 370,000 tested, 0.31% active; in the data active = inhibition above about 13%
PLCb3 inh: PLC-beta3 (human) inhibition, primary screen; Q01970; 370,000 tested, 0.18% active; inhibition, % at 12.2 µM; Purified PLC-beta3, fluorogenic substrate, fluorescence; in the data active = inhibition above about 11%;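 also: 0% = median of compound wells on plate and 100% = full blocker control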
LEDGF integ inh: blocks HIV-1 LEDGF/p75-dependent DNA integration; inhibition, % at 3.7 µM; TR-FRET IN-LEDGF/p75 DNA integration, Eu/Cy5; 370,000 tested, 0.64% active;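 active = inhibition above the screen-wide mean plus 3 SD, cut at about 13% in these data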;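 also: signal is the Cy5 over europium emission ratio at 671 and 618 nm; 0% = plate median of compound wells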
UHRF1 MBD2 ctr: UHRF1 methyl-DNA binding inhibition | Q96T88 | UHRF1 binding to methylated oligo, TR-FRET | inhibition, % at 4.4 µM | 370,000 tested, 0.75% active | AID 687016; in the data active = inhibition above about 21%;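 also: UHRF1 SRA domain binding a hemimethylated CpG hairpin DNA probe; 0% = median of test compound wells and 100% = reference inhibitor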
PLC-gamma1 inh: blocks human PLC-gamma1 enzyme activity; purified PLC-gamma1, fluorogenic substrate, fluorescence; inhibition, % at 12.2 µM; 370,000 tested, 0.84% active; AID 720700; in the data active = inhibition above about 9.5%
* hit, by the source's call; i = inactive.

SMILES	MBD2 DNA inh	PLCb3 inh	LEDGF integ inh	UHRF1 MBD2 ctr	PLC-gamma1 inh
CCOC(=O)[C@]12Cc3cc(OC)ccc3[C@H]1N(CC(=O)OC)C(=O)c1ccccc12	8	-1	9	24*	-3
CN(C)CCN(CC1CCCN(Cc2ccccc2F)C1)C(=O)Cc1ccccc1F (centres undefined)	-1	-3	0	2	1
O=C1CC=C2C3CC4N(CCC45c4cc(O)c(O)cc4N1C25)CC3=CCBr (centres undefined)	15*	-4	62*	31*	-5
CCOC(=O)c1c(NS(=O)(=O)c2ccccc2)n(CCCOC)c2nc3ccccc3nc12	8	i	20*	13	i
Nc1ccc(Cc2ccc(N)cc2)cc1	-1	11*	-4	-3	-1
Brc1ccc2c(c1)-n1nncc1CNC2	1	3	5	35*	3
O=C1NC(=O)N(Cc2ccccc2)C(=O)/C1=C\C=C\c1ccco1	0	-59	2	28*	-34
Cc1ccc(C(=O)N[C@@H](C)CN2C3=NC[C@@H](Cc4ccccc4)N3C[C@H]2Cc2ccc(O)cc2)cc1Br	1	5	0	4	13*
O=C(c1cccc(C(F)(F)F)c1)C1CCCN(Cc2ncc[nH]2)C1 (centres undefined)	3	-7	0	3	-2
Cc1ccc(Cl)cc1N1CCN(CCN)CC1	-8	4	10	0	16*
CN1CCCC2c3ccccc3CCC21 (centres undefined)	-3	-5	-1	22*	-3
CC(Cc1ccccc1)NC(=O)Cc1ccc([N+](=O)[O-])cc1 (centres undefined)	-2	0	3	0	9.8*
CN(C(=O)Oc1ccc(Cl)c2cccnc12)c1ccccc1	7	-1	2	21*	2
C[C@H](NC(=O)OCc1ccccc1)C(=O)NC(Cc1ccccc1)P(=O)(Oc1ccccc1)Oc1ccccc1 (some centres undefined)	2	2	0	0	1
O=c1[nH]c(=S)[nH]c(O)c1C(c1ccccn1)c1c(O)[nH]c(=S)[nH]c1=O	0	-1	1	3	1
CCCCN1CCN(C(=O)COc2cc(=O)n(C)c3ccccc23)CC1	4	0	2	0	-2
Cc1ccc(CNCCc2ccccc2F)cc1	10	2	2	25*	2
Cc1cccc(C(C)c2cnc[nH]2)c1C (centres undefined)	2	0	-6	2	-2
CC(C)S(=O)(=O)N1Cc2ccc(Br)cc2-n2nncc2C1	-2	-1	-6	2	2
Nc1c2c(nc3sc4c(c13)CCCC4)CCCC2	9	-7	2	29*	-6
CC(C)C(C(=O)NC(C)(C)C)N1C(=O)CN=C(c2ccccc2)c2ccccc21 (centres undefined)	-1	1	-5	0	-2
CC(Cc1ccccc1)NCc1ccccc1O (centres undefined)	3	-5	-4	35*	-1
Brc1ccc2[nH]cc(C=NN3CCCCCC3)c2c1	4	-2	0	-2	0
O=C(O)Cn1cc(/C=C2\C(=O)NC(=O)N(c3ccc(Cl)cc3)C2=O)c2ccccc21	-4	-10	0	-3	-4
Cc1cccc(OP(=O)(NCc2ccccc2)Oc2cccc(C)c2)c1	0	3	-2	-2	4
SMILES	MBD2 DNA inh	PLCb3 inh	LEDGF integ inh	UHRF1 MBD2 ctr	PLC-gamma1 inh
CN(C)C(=O)Oc1ccc(Cl)c2ccccc12	-5	6	4	6	7
O=C1NCN(c2ccccc2)C12CCN(C(CCc1ccccc1)c1nnnn1Cc1ccccc1)CC2 (centres undefined)	-1	1	-2	2	-3
C=Cc1cc(OC)c2c(c1)c(=O)oc1c2cc(OC)c2c(O)ccc(C3OC(C)C(O)C(C)(O)C3O)c21 (centres undefined)	31*	-305	10	10	-225
CCN(CC)C(=O)N[C@H]1C[C@@H]2c3cccc4[nH]cc(c34)C[C@H]2N(C)C1	-7	-106	1	-6	-83
O=S(=O)(c1ccccc1)N1CCN2CCCC2C1 (centres undefined)	2	-2	2	-1	2
COc1ccc(CCNCc2cc(OC)cc(OC)c2)cc1	3	-1	1	6	1
CN1CCN(c2ccc(Cl)cc2N)CC1	8	-2	4	0	1
